From PubChem BioAssay AID504652 (National Center for Advancing Translational Sciences (NCATS), 2011)
Hit rate of the full screen: of about 360,000 compounds, about 11,000 (3.1%) were called active. Cut-off read from the data, not from the text of the source: active = activity change below about -30%; inactive = the rest. Many of the other results were omitted from the sample, so actives are more common in it than they were.

Target: D(1A) dopamine receptor (Homo sapiens) (UniProt P21728)
Assay: Antagonist of Human D 1 Dopamine Receptor: qHTS
Details: HEK293 TREx D1 cells, calcium flux, dopamine EC80; at 10 µM; hits give low values
Procedure, shortened: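 After overnight tetracycline induction at 30 C, force-coupled D1 HEK293 cells took up a no-wash calcium dye at room temperature. Compounds were added and monitored 180 s, and the response to EC80 dopamine was then recorded.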
% is set by controls: 0 for no effect and ±100 for the full control effect.

Sequence of D(1A) dopamine receptor (Homo sapiens) (P21728 whole entry, looked up): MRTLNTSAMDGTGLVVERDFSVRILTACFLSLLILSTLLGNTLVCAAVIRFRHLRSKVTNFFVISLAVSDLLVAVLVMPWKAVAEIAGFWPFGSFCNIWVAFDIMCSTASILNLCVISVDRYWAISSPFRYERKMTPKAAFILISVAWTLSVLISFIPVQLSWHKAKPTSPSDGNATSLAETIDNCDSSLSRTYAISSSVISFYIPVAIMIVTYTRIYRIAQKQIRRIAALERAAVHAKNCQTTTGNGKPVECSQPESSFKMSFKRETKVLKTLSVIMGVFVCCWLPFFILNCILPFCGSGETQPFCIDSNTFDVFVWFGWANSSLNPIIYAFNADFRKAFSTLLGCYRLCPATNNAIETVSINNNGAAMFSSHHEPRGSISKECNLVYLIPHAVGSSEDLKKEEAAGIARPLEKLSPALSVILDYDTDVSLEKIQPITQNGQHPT

SMILES	activity change, negative = inhibition
COc1ccc(C(CNC(=O)COc2ccc([N+](=O)[O-])cc2)N2CCCCC2)cc1 (stereo not given)	6.98% (inactive)
COc1ccccc1NC(=O)c1cc(S(=O)(=O)NCCc2ccccc2)ccc1F	-14.3% (inactive)
Cc1ccc(CSc2nc3ccsc3c(=O)n2CCC(C)C)cc1	13.8% (inactive)
COc1ccccc1CNC(=O)CS(=O)(=O)c1cccc2nsnc12	13.8% (inactive)
CCOc1ccccc1N(CC)C(=O)c1cc2ccc3cccnc3c2[nH]1	15.7% (inactive)
CC(C)Cc1nnc(NC(=O)CCC(=O)Nc2ccc3cn[nH]c3c2)s1	-55.6% (active)
COCCCNC(=S)N1CCN(c2nc(-c3cccc(OC)c3)cs2)CC1	-31% (active)
COc1ccccc1Nc1cc(C(=O)NCCCN(C)C2CCCCC2)c2ccccc2n1	-69.1% (active)
CCN(CCn1cccn1)Cc1cn[nH]c1-c1ccc(OC)cc1F	0.481% (inactive)
Cc1ccccc1C(=O)N(Cc1ccc(N(C)C)cc1)CC1CCCO1 (stereo not given)	12.9% (inactive)
COc1ccc(N2CCN(c3cc(C)nc4nncn34)CC2)cc1	-2.83% (inactive)
Cc1cccc(-c2nc(SCC(=O)Nc3cc(C)on3)c3c(=O)n(C)c(=O)n(C)c3n2)c1	-1.46% (inactive)
O=C(CCC(=O)N1CC2CCCN2c2ccccc21)NCc1ccccc1Cl (stereo not given)	-15.4% (inactive)
CCC(=O)N1CCc2cc(CNS(=O)(=O)c3ccc(Br)s3)ccc21	-7.89% (inactive)
COc1ccc(NC(=O)CCc2nnc3n(CC(C)C)c(=O)c4ccccc4n23)cc1OC	12% (inactive)
CSc1ccc(C2C(C(=O)Nc3ccccc3)=C(C)Nc3nc4ccccc4n32)cc1 (stereo not given)	3.8% (inactive)
C#CCOCCOCCOCCNc1nc(N2CCN(C(=O)[C@H](Cc3ccc(O)cc3)n3cc(C(N)CC(C)C)nn3)CC2)nc(N2CCN(C(=O)[C@H](CCC(=O)O)n3cc(C(N)[C@H](C)CC)nn3)CC2)n1 (stereo not given in full)	-5.53% (inactive)
COc1ccc(/C=C/c2nc(C#N)c(NCc3ccc(F)cc3)o2)cc1OC	-16% (inactive)
O=C(CSc1nnc(-c2ccncc2)n1-c1ccccc1)Nc1ccc(Cl)c(Cl)c1	7.05% (inactive)
COc1ccc(S(=O)(=O)N2CCN(C)CC2)c(C)c1	-0.84% (inactive)
Cn1nc(C(F)(F)F)c2cc(NC(=O)OCC(C)(C)C)sc21	-42.5% (active)
O=C(NCCCN1CCOCC1)c1cc(-c2ccc(Cl)cc2)on1	7.89% (inactive)
CCc1ccc(-n2nc(C)c3c(C)cc(=O)n(CC(=O)Nc4ccc(F)cc4C)c32)cc1	-6.21% (inactive)
COc1cc(OC)cc(-c2nc3nc(C)c(CCC(=O)Nc4ccc(C)cc4)c(C)n3n2)c1	-10.7% (inactive)

SMILES	activity change, negative = inhibition
CCCCOc1ccc(CN2C(=O)C(=O)c3cc(Br)cc(C)c32)cc1OC	-30.4% (active)
Cc1c(Cl)cccc1NC(=O)CCS(=O)(=O)c1ccc2c(c1)oc(=O)n2C	-0.334% (inactive)
Cc1ccc(S(=O)(=O)NCCC(=O)OCC(=O)N(C)c2ccccc2)cc1	-1.79% (inactive)
Nc1cccc(-c2cc(-c3ccccc3)nc(-c3cccc(N)c3)n2)c1	-35% (active)
Fc1cccc(-n2ncc3c2ncn2nc(-c4ccccc4Cl)nc32)c1	-8.03% (inactive)
O=C1Nc2cc(Cl)c(Cl)cc2N(O)N1c1cc(Cl)cc(Cl)c1	-76.7% (active)
Cc1cc(C)cc(NC(=O)CCS(=O)(=O)c2cc3c4c(c2)CCN4C(=O)CC3)c1	20.6% (inactive)
CC(C)(CCl)C(=O)Nc1ccc(Sc2ccc(F)cc2)cc1	-27.2% (inactive)
CCOc1ccc(CNC(=O)C2CCN(c3nnc(-n4cccc4CNc4ccc(C)cc4)s3)CC2)cc1OC	4.12% (inactive)
Cc1ccc(N2CCN(S(=O)(=O)N(C)C)CC2)cc1Cl	-16.4% (inactive)
CCOc1ncccc1C(=O)NCCc1ccc(OC)cc1	8.92% (inactive)
CCC(C(=O)N1CCN(S(=O)(=O)c2sc(C(=O)O)c(C)c2C(=O)O)CC1)c1ccccc1 (stereo not given)	-4.86% (inactive)
Cn1c(Nc2ccccc2)cc(=O)n(C)c1=O	4.71% (inactive)
O=C(Nc1cccc(Cl)c1)Nc1ccccc1NS(=O)(=O)c1cccs1	-42.1% (active)
O=C(COC(=O)Cc1c[nH]c2ccccc12)NCCc1ccccc1	-2.05% (inactive)
CC1CCCN(c2csc3ccc(F)cc3c2=O)C1 (stereo not given)	-8.32% (inactive)
CC(=O)Cc1nsc(NC(=O)c2ccc(Cl)cc2Cl)n1	-11.9% (inactive)
CCc1nnc(NC(=O)c2ccc(S(=O)(=O)NC3CCCCC3)cc2)s1	1.91% (inactive)
Cc1nn(-c2ccccc2)c(C)c1NC(=O)CCl	-2.92% (inactive)
Cc1cc2n(n1)C(c1cc(C(C)(C)C)c(O)cc1O)Nc1ccccc1-2 (stereo not given)	0.223% (inactive)
O=C(CSc1nnc(-c2cccnc2)n1Cc1ccco1)c1ccc(Cl)c(Cl)c1	18.2% (inactive)
C#CCOCCOCCOCCNc1nc(N2CCN(C(=O)[C@H](CCCCN)n3cc([C@@H](N)C(C)CC)nn3)CC2)nc(N2CCN(C(=O)[C@H](Cc3ccc(O)cc3)n3cc([C@@H](N)C(C)CC)nn3)CC2)n1 (stereo not given in full)	-11.3% (inactive)
O=C(O)c1ccc(Cn2c(SCc3ccc(F)cc3)nc3ccncc32)cc1	11.2% (inactive)
O=C(NCC1CCCO1)c1ccc(S(=O)(=O)Nc2ccc(F)cc2)cc1 (stereo not given)	-8.93% (inactive)

SMILES	activity change, negative = inhibition
COc1ccc(S(=O)(=O)N2CCCCC2)cc1Br	-47.9% (active)
CC(=O)Oc1ccccc1C(=O)Nc1ncc([N+](=O)[O-])s1	-33.9% (active)
CC(=O)N1c2ccccc2CC1C(=O)N1CCN(c2ccc(F)cc2)CC1 (stereo not given)	9.38% (inactive)
CCN(CC(=O)NCc1ccco1)S(=O)(=O)c1ccc(F)cc1	-0.842% (inactive)
CC1=C(C(=O)Nc2ccccc2Cl)C(c2cccs2)n2ncnc2N1 (stereo not given)	4.21% (inactive)
COc1cccc(NC(=O)CN(C)C(C)C(=O)Nc2ccc(C#N)cc2)c1 (stereo not given)	-40.7% (active)
COc1cc(NS(=O)(=O)c2ccc(NC(=O)c3ccc(S(=O)(=O)N4CCCCC4)cc3)cc2)ncn1	-62.1% (active)
COc1ccccc1CCNC(=O)c1cccn1-c1nnc(N2CCCCC2)s1	13.6% (inactive)
COc1cc(C(=O)N/C(=C\c2cn(C)c3ccccc23)C(=O)N2CCOCC2)cc(OC)c1OC	-33.6% (active)
CC(=O)N1CCc2cc(Br)cc(S(=O)(=O)CCC(=O)NCCc3ccc(Cl)cc3)c21	-8.71% (inactive)
CC1CC1C(=O)OCC(=O)c1c(N)n(C)c(=O)n(C)c1=O (stereo not given)	5.53% (inactive)
COc1cc(OC)c(C2C=C(C(=O)O)Nc3ncnn32)cc1OC (stereo not given)	4.4% (inactive)
COC(=O)c1scc(-c2ccccc2)c1S(=O)(=O)Nc1ccccc1	-7.67% (inactive)
COc1ccc(S(=O)(=O)NCC(c2ccc(N(C)C)cc2)N2CCCC2)cc1 (stereo not given)	-3.85% (inactive)
CCOC(=O)c1cccc(NC(=O)Cn2cnc3nc4c(cc3c2=O)CCCC4)c1	17.9% (inactive)
Cc1c(C(=O)CN2CCOCC2)[nH]c2ccccc12	-9.55% (inactive)
CCOc1ccc(NC(=O)C(=O)NCCc2csc3nc(-c4ccccc4F)nn23)cc1	-3.3% (inactive)
O=C1C(C=NCC2CCCO2)=C(O)c2ccccc21 (stereo not given)	-0.787% (inactive)
COc1ccc(NC(=O)CCC(=O)Nc2nnc(C3CCCCC3)s2)cc1	5.47% (inactive)
CN1CCN(S(=O)(=O)c2cccc(C(=O)N3CCc4ccccc43)c2)CC1	-0.291% (inactive)
CCOC(=O)c1ccc(NC(=O)Cn2c(=O)cc(C)c3c(C)nn(-c4cccc(F)c4)c32)cc1	-13.3% (inactive)
COc1cccc(CNC(=O)c2ccc3c(Cl)c4c(nc3c2)CCCC4)c1	-2.7% (inactive)
COc1ccc(-n2c(SCC(=O)NCc3cccs3)nnc2-c2ccoc2C)cc1	-0.757% (inactive)
O=C1OC(C(=O)Nc2cccc(Br)c2)Cc2ccccc21 (stereo not given)	3.01% (inactive)

SMILES	activity change, negative = inhibition
O=C(CSc1nnc(SCc2ccc(F)cc2)s1)Nc1ccc(C(=O)O)cc1	6.86% (inactive)
COC(=O)C1(C)NC(c2ccc(F)cc2)C2C(=O)N(c3ccccc3)C(=O)C21 (stereo not given)	0.925% (inactive)
CCc1ccc(NC(=O)CCS(=O)(=O)c2cc3c(cc2Cl)NC(=O)CO3)cc1	-16.7% (inactive)
O=C(NCc1ccncc1)c1ccc(NS(=O)(=O)c2cccc([N+](=O)[O-])c2)cc1	-49% (active)
CCN(CC(=O)Nc1ccc(S(=O)(=O)N2CCCC2)cc1)CC(=O)Nc1cccc(OC)c1	-18.1% (inactive)
COc1cccc(NC(C)=[N+](C)CCNS(=O)(=O)c2ccc(Cl)cc2)c1	-6.9% (inactive)
CC1(C)NC(=O)N(CCOc2cccc(Oc3ccccc3)c2)C1=O	1.02% (inactive)
CCOC(=O)c1c(NC(=O)CSc2cn(CCNC(=O)c3cccc(C(F)(F)F)c3)c3ccccc23)sc2c1CCC2	-11.4% (inactive)
CCc1ccccc1NC(=O)c1ccc2nc(CCc3ccccc3)oc2c1	-9.13% (inactive)
COc1ccc(C(C)=O)cc1COc1ccc(Cl)c(C)c1	0.455% (inactive)
S=C(NCc1cccs1)Nc1ccc(Cl)cc1	-26.2% (inactive)
Cc1cccc(N2CCN(C(=O)CCS(=O)(=O)c3ccc4c(c3)NC(=O)C(C)S4)CC2)c1C (stereo not given)	-41.4% (active)
COc1cccc(COC(=O)C2CCN(S(=O)(=O)c3ccc(Cl)cc3)CC2)c1OC	-32.8% (active)
Cc1cccc(Cn2c(SCc3ccc(C(=O)N4CCC(C)CC4)cc3)nc3ccncc32)c1	-18.5% (inactive)
NS(=O)(=O)c1ccc(CNC(=O)c2cccc(Oc3ccccc3)c2)cc1	-38.4% (active)
O=C(CSc1nc(-c2cccc(F)c2)[nH]c1-c1ccccc1)Nc1ccc2c(c1)OCO2	-4.86% (inactive)
C[C@@H](NC(=O)OC(C)(C)C)c1nnc(S(=O)(=O)Cc2ccccc2)o1	-33% (active)
O=C(CSc1nnc(C2CC2)n1Cc1ccccc1)Nc1cccnc1Cl	8.52% (inactive)
COc1ccc(CC(=O)N2N=C(C)CC2(O)C(F)(F)F)cc1 (stereo not given)	-2.03% (inactive)
CCNC(=O)CC1C(=O)N(c2ccc(F)cc2)C(=O)N1Cc1ccc(C)cc1 (stereo not given)	-4.84% (inactive)
Cc1cccc(OCCSc2nc3ccccc3n2CC(=O)N2CCCCC2)c1C	-17.2% (inactive)
COc1ccc(C(=O)C2CCCN(S(=O)(=O)c3cccc(C)c3)C2)c(C)c1 (stereo not given)	2.24% (inactive)
CCN1CCN(CCCNC(=O)c2ccc3c(c2)sc2nc(-c4ccc(OC)cc4)cn23)CC1	-14.6% (inactive)
